Results on 40 molecules are retold here after PubChem BioAssay (NCATS).

Results filed as inconclusive are left out. Entries that show only a call come without a potency. Calls of active or inactive are those of the source. Calls follow the shape of the dose curve; as a rule, active = well fitted curve in the direction sought with a large enough effect in the signal ratio, with a control signal flat (not every such curve was filed as active); inconclusive = small, poorly fitted or top-dose-only effect, or a change in a side signal; inactive = no such curve, though single readings can be large or run the other way; the % refers to the signal ratio.

This assay in a line: qHTS Assay for Identification of Small Molecule Inducers of Hypoxia Response (AID 2120). Particulars: hypoxia response reporter cells, beta-lactamase ratio readout; series mostly up to 104 µM. From the text:
NIH Chemical Genomics Center [NCGC]
NIH Molecular Libraries Screening Centers Network [MLSCN]
National Institutes of Environmental Health Sciences [NIEHS]
National Toxicology Program [NTP]
Hypoxia-inducible factor-1 (HIF-1) is the major hypoxia-regulated transcription factor that controls cellular responses to low oxygen concentration. HIF-1 is composed of two subunits: hypoxia responsive HIF-1a and constitutively expressed HIF-1b, which is also known as aryl hydrocarbon receptor nuclear translocator. During hypoxic conditions, HIF-1a heterodimerizes with HIF-1b and translocates into the nucleus where the HIF-1 complex binds to the hypoxia-response element (HRE) and activates expression of target genes such as VEGF (vascular endothelial growth factor). The HIF-1 pathway is essential to normal growth and development, and is involved in the pathophysiology of cancer, inflammation, and ischemia.
Using a beta-lactamase reporter-gene under control of the hypoxia response element, a cell-based assay [CellSensor(TM) HRE-bla ME-180 developed by Invitrogen Corp.] was used to measure hypoxia-induced signaling. Library compounds were measured for their ability to induce the reporter gene activity. Compounds were screened in a titration series in 1536-well format. The inducers were identified based on the AC50 values derived from the screening data.
NCGC Assay Protocol Summary
2500 cells/5uL in Opti-MEM medium containing 0.5% dialyzed FBS, 0.1 mM NEAA, 1 mM sodium pyruvate and 10 mM HEPES was dispensed into 1536-well plates and cells were cultured at 37 degrees Celsius for 4-5 hours and then 23 nL of compounds or DMSO were delivered to each well using a pin tool. The plates were incubated at 37 degrees Celsius for 17 hours. 1 uL of CCF4-dye mixture was added to each well. After incubated at room temperature for 2.5 hours the plates were measured on an EnVision plate reader at Excitation 405nm, Emission1=460nm and Emission 2=530nm. The %Activity was determined from the ratio of 460nm/530nm.
On to `CC(C)CON=O`, for which the Potency entry was “inactive”.

On to `CC(C)(Cl)[N+](=O)[O-]`, for which the Potency result was “inactive”.

Consider `O=C(Cc1ccccc1)OCc1ccccc1`, for which the Potency entry is “inactive”.

With `C=CC#N`, the Potency result is “inactive”.

As for `C=CCOCC1CO1` (stereo not given), the Potency result is “inactive”.

As for `O=C(O)CBr`, the Potency entry is “inactive”.

`ClCC(Cl)Cl`: the Potency entry was “inactive”.

As for `Brc1cccc(-c2ccccc2)c1`, the Potency entry was “inactive”.

For `COc1ccccc1N`, the Potency result was “inactive”.

In the case of `CCNCC`, the Potency entry is “inactive”.

For `CC(C)C#N`, the Potency entry is “inactive”.

On to `Cc1ccc(N=C=O)cc1N=C=O`, for which the Potency result was “inactive”.

Take `O=Cc1ccc2c(c1)OCO2`: the Potency result was “inactive”.

As to `C=CCBr`, the Potency result was “inactive”.

Consider `Nc1ccc([N+](=O)[O-])cc1N`, for which the Potency entry is “inactive”.

As for `O=C(O)c1cc(Cl)ccc1Cl`, the Potency entry is “inactive”.

With `N#C/C=C/C#N`, the Potency result was “inactive”.

Regarding `COP(=S)(OC)SCn1nnc2ccccc2c1=O`, the Potency entry is “inactive”.

Take `CC[N+](=O)[O-]`: the Potency entry was “inactive”.

As for `C1CC2OC2CC1C1CO1` (stereo not given), the Potency result was “inactive”.

Turning to `O=[N+]([O-])c1cc(Cl)c(Cl)cc1Cl`, the Potency entry was “inactive”.

Regarding `NC1CCC(CC2CCC(N)CC2)CC1` (stereo not given), the Potency result was “inactive”.

In the case of `ClCc1ccccn1`, the Potency result is “inactive”.

Turning to `O=[N+]([O-])CCO`, the Potency result was “inactive”.

Regarding `O=C(O)CCl`, the Potency entry was “inactive”.

As for `Oc1cc(Cl)cc(Cl)c1`, the Potency entry is “inactive”.

On to `Oc1cccc(Cl)c1`, for which the Potency entry was “inactive”.

`Cc1cccc(N)c1C`: the Potency result was “inactive”.

`CC(C)(OOC(C)(C)c1ccccc1)c1ccccc1`: the Potency result was “inactive”.

For `Nc1ccc(Cc2ccc(N)cc2)cc1`, the Potency result is “inactive”.

For the molecule `C=CC(=O)OCCN(C)C`, the Potency result is “inactive”.

As for `Oc1cc(Cl)c(Cl)c(Cl)c1`, the Potency result was “inactive”.

`C=CCc1cc(OC)c2c(c1)OCO2`: the Potency result is “inactive”.

Turning to `CN(C)c1ccc(N(C)C)cc1`, the Potency result is “inactive”.

For the molecule `ClC(Cl)c1ccccc1`, the Potency result was “inactive”.

With `BrCC(Br)(Br)Br`, the Potency result was “inactive”.

For `CC(C)(Cl)Cl`, the Potency entry is “inactive”.

For `CCC(Cl)[N+](=O)[O-]` (stereo not given), the Potency entry is “inactive”.

For `ClCCOCOCCCl`, the Potency result is “inactive”.

Regarding `Nc1ccc(Cc2ccc(N)c(Cl)c2)cc1Cl`, the Potency result was “inactive”.
